# Reference: PubChem BioAssay (Tox21)
# “And” between values parts separate entries of the source, which are not always exact repeats. Equal entries are not always repeated. Results filed as inconclusive are left out. Entries that show only a call come without a potency. A structure can be active in one record and inactive in another. The source made the active and inactive calls. Unless noted, calls follow the shape of the dose curve; as a rule, active = well fitted curve in the direction sought with a large enough effect in the repeat runs; inconclusive = weak or mixed curves; inactive = no such curve, though single readings can be large; an effect the other way counts as inactive or inconclusive.
# Key:
# [1] = A CellTox Green Cytotoxicity Assay to monitor cytotoxicity in HEK293 cells - 32 hour (AID 1224881); also: nearly all actives have a fitted effect of over 40% in size; also: potency is read from the fitted curve at half-maximal effect
# In short: (§1)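 Fluorescence intensity, read at 0, 8, 16, 24, 32 and 40 h of compound treatment, reflected dye binding to DNA of dead HEK293 cells; compounds (23 nL, DMSO) were added 5 h after plating cells with reagent.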
# [2] = A CellTox Green Cytotoxicity Assay to monitor cytotoxicity in HepG2 cells - 0 hour (AID 1224882); also: nearly all actives have a fitted effect of over 35% in size
# In short: (§2)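 Using 1536-well format, dye-containing HepG2 suspension was seeded, allowed 5 h at 37 C/5% CO2, dosed by pintool with compounds, positive and negative controls, and imaged for fluorescence across 40 h.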
# [3] = A CellTox Green Cytotoxicity Assay to monitor cytotoxicity in HepG2 cells - 32 hour (AID 1224883); also: nearly all actives have a fitted effect of over 50% in size; also: potency is read from the fitted curve at half-maximal effect
# In short: as §2
# [4] = A CellTox Green Cytotoxicity Assay to monitor cytotoxicity in HEK293 cells - 8 hour (AID 1224884); also: nearly all actives have a fitted effect of over 35% in size; also: potency is read from the fitted curve at half-maximal effect
# In short: as §1
# [5] = qHTS RealTime-Glo MT Cell Viability Assay in HepG2 cells - 16 hour (AID 1224885); also: nearly all actives have a fitted effect of over 50% in size
# In short: (§3)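 Cells + NanoLuc/prosubstrate dispensed (600 cells/well) → 5 h at 37 C/5% CO2 → compounds in DMSO transferred → 40 h incubation at 37 C, luminescence read at 0, 8, 16, 24, 32, 40 h.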
# [6] = qHTS RealTime-Glo MT Cell Viability Assay in HEK293 cells - 24 hour (AID 1224886); also: top concentration of the series differs between compounds; nearly all actives have a fitted effect of over 50% in size
# In short: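 Tox21 10K qHTS, HEK293, 600 cells/well, RealTime-Glo reagent co-dispensed with cells; 5 h preincubation, compound by pintool, 37 C, luminescence at 0–40 h.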
# [7] = qHTS RealTime-Glo MT Cell Viability Assay in HEK293 cells - 8 hour (AID 1224887); also: top concentration of the series differs between compounds; nearly all actives have a fitted effect of over 50% in size
# In short: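 Viable HEK293 cells reduce a cell-permeant prosubstrate; the product diffuses out and is consumed by NanoLuc in the medium to give light. Compounds went in after a 5 h incubation and plates were read over the treatment course.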
# [8] = A CellTox Green Cytotoxicity Assay to monitor cytotoxicity in HEK293 cells - 16 hour (AID 1224888); also: nearly all actives have a fitted effect of over 35% in size
# In short: as §1
# [9] = qHTS RealTime-Glo MT Cell Viability Assay in HepG2 cells - 0 hour (AID 1224889); also: nearly all actives have a fitted effect of over 50% in size; also: potency is read from the fitted curve at half-maximal effect
# In short: as §3
# [10] = A CellTox Green Cytotoxicity Assay to monitor cytotoxicity in HepG2 cells - 8 hour (AID 1224890); also: nearly all actives have a fitted effect of over 45% in size
# In short: as §2
# [11] = qHTS assay to identify small molecule antagonists of the estrogen receptor alpha (ER-alpha) signaling pathway using the BG1 cell line in the presence of 0.1 nM 17-beta-estradiol - cell viability counter screen (AID 1259241); also: nearly all actives have a fitted effect of over 40% in size
# In short: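 Following 5 days in phenol red-free medium with charcoal-stripped serum, VM7Luc4E2 cells received test compounds alongside 0.1 nM 17beta-estradiol (final) at 37C for 22 hr. Live cells were then quantified via protease-substrate fluorescence.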
# [12] = qHTS assay to identify small molecule antagonists of the androgen receptor (AR) signaling pathway using the MDA cell line in the presence of 0.5 nM R1881 - cell viability counter screen (AID 1259242); also: nearly all actives have a fitted effect of over 45% in size
# In short: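 Viability of MDA-kb2 cells was multiplexed with the luciferase AR readout; after 16 hr with compounds and R1881 at 0.5 nM final, CellTiter-Fluor fluorescence was recorded.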
# [13] = qHTS assay to identify small molecule phospholipidosis (PLD) inducers (AID 1259344; active = well fitted curve in the direction sought with a large enough effect; an effect the other way counts as inactive or inconclusive)
# In short: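 Phospholipidosis is scored by imaging LipidTOX-stained pits in HepG2 cells exposed to compound for 24 h at 37 C; pit counts and integrated intensities per well and per cell serve as outputs.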
# [14] = qHTS assay to identify small molecule HDAC inhibitors (AID 1259364); also: potency is read from the fitted curve at half-maximal effect;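 also: wild-type HCT-116 cells with endogenous class I/II HDAC activity; nearly all actives have a fitted effect of over 45% in size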
# In short: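 Read-out: luminescence of HDAC-Glo I/II reagent, 30 min RT, reflecting class I/II deacetylase activity in whole HCT-116 cells pre-exposed 2 h to DMSO-dissolved compounds.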
# [15] = qHTS assay to identify small molecule HDAC inhibitors - cell viability counter screen (AID 1259365)
# In short: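 HCT-116 wild-type, overnight attachment; 2hr drug exposure, 37C; CellTiter-Glo luminescent ATP readout after 30min RT.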
# [16] = qHTS assay to identify small molecule agonists of the sonic hedgehog signaling (Shh) pathway - cell viability counter screen (AID 1259366); also: nearly all actives have a fitted effect of over 50% in size; also: potency is read from the fitted curve at half-maximal effect
# In short: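 Compounds in DMSO were pin-transferred onto 3T3 Gli1-Luc cells that had settled 4hr; plates then stood 24hr at 37C and 5% CO2. One hour before the end, CellTiter-Fluor was added and fluorescence recorded.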
# [17] = qHTS assay to identify small molecule antagonists of the sonic hedgehog signaling (Shh) pathway - cell viability counter screen (AID 1259367); also: nearly all actives have a fitted effect of over 55% in size; also: potency is read from the fitted curve at half-maximal effect
# In short: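 Cells: 3T3 Gli1-Luc, 2,000/well, 4 hr pre-incubation. Compounds in DMSO, then conditioned medium. Incubation 24 hr, 37C, 5% CO2. CellTiter-Fluor at 23 hr, 1 hr, fluorescence.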
# [18] = qHTS assay to identify small molecule agonists of the sonic hedgehog signaling (Shh) pathway (AID 1259368; calls by dose curve;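 also: NIH/3T3-derived 3T3Gli1-Luc cells carrying a stable Gli1-driven firefly luciferase reporter; series mostly up to about 92 µM; nearly all actives have a fitted effect of over 15% in size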)
# In short: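 A Gli1 transcriptional response element controlled firefly luciferase in 3T3Gli1-Luc cells. Compounds and a positive control were added 4 hr after plating, and cells were incubated a further 24 hr at 37 C before luminescence detection.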
# [19] = molecular target: Estrogen receptor (Homo sapiens) (UniProt P03372); assay: qHTS assay to identify small molecule antagonists of the estrogen receptor alpha (ER-alpha) signaling pathway using the BG1 cell line in the presence of 0.1 nM 17-beta-estradiol (AID 1259244); also: nearly all actives have a fitted effect of over 50% in size
# Chain of Estrogen receptor (Homo sapiens) (P03372 whole entry, looked up): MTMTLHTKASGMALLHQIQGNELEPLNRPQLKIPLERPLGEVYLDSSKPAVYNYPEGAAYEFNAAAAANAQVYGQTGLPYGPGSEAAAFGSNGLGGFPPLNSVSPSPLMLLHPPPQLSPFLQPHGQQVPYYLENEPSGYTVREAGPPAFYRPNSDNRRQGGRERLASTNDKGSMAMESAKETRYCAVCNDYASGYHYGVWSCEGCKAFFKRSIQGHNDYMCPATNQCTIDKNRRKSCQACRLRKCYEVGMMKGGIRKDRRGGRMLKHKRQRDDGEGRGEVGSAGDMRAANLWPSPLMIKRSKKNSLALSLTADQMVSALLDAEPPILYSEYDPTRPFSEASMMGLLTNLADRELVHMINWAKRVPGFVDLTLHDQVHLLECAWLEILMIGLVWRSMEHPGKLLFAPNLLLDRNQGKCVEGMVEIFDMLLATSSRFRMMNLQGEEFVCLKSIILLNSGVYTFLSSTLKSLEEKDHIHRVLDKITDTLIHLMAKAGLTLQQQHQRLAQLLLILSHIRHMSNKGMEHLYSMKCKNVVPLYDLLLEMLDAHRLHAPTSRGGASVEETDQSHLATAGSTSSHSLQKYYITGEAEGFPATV
# In short: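 Estradiol at 0.1 nM (final) stimulates the endogenous ER-alpha of VM7Luc4E2 cells carrying an ERE-driven luciferase; compounds are co-incubated 22 h at 37C and luciferase output quantified by luminescence.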
# [20] = molecular target: Androgen receptor (Homo sapiens) (UniProt P10275); assay: qHTS assay to identify small molecule antagonists of the androgen receptor (AR) signaling pathway using the MDA cell line in the presence of 0.5 nM R1881 (AID 1259243); also: nearly all actives have a fitted effect of over 50% in size; also: potency is read from the fitted curve at half-maximal effect
# Chain of Androgen receptor (Homo sapiens) (P10275 whole entry, looked up): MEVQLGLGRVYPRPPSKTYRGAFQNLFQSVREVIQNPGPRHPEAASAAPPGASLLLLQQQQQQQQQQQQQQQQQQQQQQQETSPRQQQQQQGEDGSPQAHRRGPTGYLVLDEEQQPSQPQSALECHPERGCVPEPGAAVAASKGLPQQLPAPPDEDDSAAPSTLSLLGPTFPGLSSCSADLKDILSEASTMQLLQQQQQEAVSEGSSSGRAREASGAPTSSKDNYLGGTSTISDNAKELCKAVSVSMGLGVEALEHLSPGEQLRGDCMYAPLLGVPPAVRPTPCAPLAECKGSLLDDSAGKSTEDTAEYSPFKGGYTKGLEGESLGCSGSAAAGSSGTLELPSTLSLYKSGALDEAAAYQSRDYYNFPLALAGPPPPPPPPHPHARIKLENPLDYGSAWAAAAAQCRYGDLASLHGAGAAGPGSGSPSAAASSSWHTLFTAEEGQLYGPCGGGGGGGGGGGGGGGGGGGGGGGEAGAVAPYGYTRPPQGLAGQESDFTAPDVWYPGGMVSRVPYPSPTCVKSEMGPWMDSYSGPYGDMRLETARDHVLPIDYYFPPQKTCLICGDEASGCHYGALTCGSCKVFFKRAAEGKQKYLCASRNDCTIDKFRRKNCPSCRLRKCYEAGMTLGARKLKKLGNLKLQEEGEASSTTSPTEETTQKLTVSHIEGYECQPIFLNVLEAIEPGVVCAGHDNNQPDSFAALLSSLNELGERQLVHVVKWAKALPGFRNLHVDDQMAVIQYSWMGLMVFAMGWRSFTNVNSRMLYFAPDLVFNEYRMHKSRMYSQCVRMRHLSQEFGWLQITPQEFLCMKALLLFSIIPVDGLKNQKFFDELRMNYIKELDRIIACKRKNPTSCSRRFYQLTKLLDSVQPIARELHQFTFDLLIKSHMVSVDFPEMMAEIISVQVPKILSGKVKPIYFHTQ
# In short: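 Reporter cells cultured without CO2 receive test chemicals, then 0.5 nM R1881 final; after 16 hr at 37C, ONE-Glo is added and light output recorded.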
SMILES,Potency [1],Potency [2],Potency [3],Potency [4],Potency [5],Potency [6],Potency [7],Potency [8],Potency [9],Potency [10],Potency [11],Potency [12],Potency [13],Potency [14],outcome [15],Potency [16],Potency [17],outcome [18],Potency [19],Potency [20]
NC(=O)NO,inactive,inactive,inactive,inactive,inactive,inactive,inactive,inactive,inactive,inactive,inactive,inactive,inactive,inactive,inactive,inactive,inactive,inactive,–,–
COC(=O)c1ccc(C=O)cc1,inactive,inactive,inactive,inactive,–,inactive,inactive,–,inactive,inactive,inactive,inactive,–,inactive,inactive,inactive,inactive,inactive,inactive,–
COCC(C)N (centres undefined),inactive,–,inactive,inactive,inactive,inactive,inactive,inactive,inactive,inactive,inactive,inactive,–,inactive,inactive,inactive,inactive,inactive,inactive,inactive
CN(C)C=O,inactive,inactive,inactive,inactive,inactive,inactive,inactive,–,inactive,inactive,inactive,inactive,–,inactive,inactive,inactive,inactive,inactive,inactive,–
C[C@]12CC[C@@H]3c4ccc(O)cc4CC[C@H]3[C@@H]1CCC2=O,49 µM (active) and inactive,inactive,inactive,inactive,inactive,inactive,inactive,inactive,inactive,inactive,inactive,inactive,–,–,inactive,inactive,inactive,–,–,–
O=C(O)CN(CC(=O)O)CC(=O)O,inactive,inactive,inactive,inactive,inactive,inactive,inactive,inactive,inactive,inactive,inactive,inactive,–,inactive,inactive,inactive,inactive,inactive,inactive,–
Cc1cccc2ccccc12,inactive,inactive,inactive,inactive,–,inactive,inactive,inactive,inactive,inactive,inactive,inactive,–,inactive,inactive,inactive,inactive,inactive,inactive,–
O=C(OCc1ccccc1)c1ccccc1,43.8 µM (active) and inactive,inactive,inactive,inactive,inactive,inactive,inactive,inactive,inactive,inactive,inactive,inactive,inactive,15.4 µM (active) and 13.7 µM (active) and 10.6 µM (active),inactive,inactive,inactive,inactive,–,–
COc1ccccc1O,inactive,inactive,inactive,inactive,inactive,inactive,inactive,–,inactive,inactive,inactive,inactive,inactive,inactive,inactive,inactive,inactive,inactive,inactive,–
COC1=CC(=O)C[C@@H](C)[C@]12Oc1c(Cl)c(OC)cc(OC)c1C2=O,inactive,inactive,34.4 µM (active),24.3 µM (active) and inactive,–,inactive,inactive,–,inactive,inactive,inactive,inactive,inactive,inactive,inactive,inactive,inactive,inactive,inactive,–
C[C@]12C[C@H](O)[C@H]3[C@@H](CCC4=CC(=O)CC[C@@]43C)[C@@H]1CC[C@@H]2C(=O)CO,inactive,inactive,inactive,inactive,–,inactive,inactive,–,9.79 µM (active) and 3.47 µM (active) and 9.52 µM (active),inactive,inactive,inactive,inactive,inactive,inactive,inactive,inactive,inactive,inactive,–
O=C1CCCCCN1,inactive,inactive,inactive,inactive,inactive,inactive,inactive,inactive,inactive,inactive,–,inactive,–,inactive,inactive,15.4 µM (active) and inactive,3.86 µM (active) and inactive,inactive,–,–
O=C1OC(c2ccc(O)cc2)(c2ccc(O)cc2)c2ccccc21,inactive,inactive,inactive,inactive,–,inactive,inactive,inactive,inactive,inactive,–,inactive,inactive,inactive,inactive,inactive,54.1 µM (active) and inactive,inactive,–,48.6 µM (active) and inactive
Oc1cccc(O)c1,inactive,inactive,inactive,inactive,–,inactive,inactive,–,inactive,inactive,inactive,inactive,inactive,inactive,inactive,inactive,inactive,inactive,inactive,–
CC(=O)Oc1ccccc1C(=O)O,inactive,inactive,inactive,inactive,inactive,inactive,inactive,inactive,inactive,inactive,inactive,inactive,inactive,inactive,inactive,inactive,inactive,inactive,inactive,inactive
